TDP1 cell CPT: qHTS for Inhibitors of human tyrosyl-DNA phosphodiesterase 1 (TDP1): qHTS in cells in presence of CPT | Potency, µM (doses to about 46.2 µM), without a hit: top-dose activity change, negative = growth inhibition, most hits filed as inhibitors | 420,000 compounds, 12% hits | chicken DT40 Tdp1-/-;hTDP1 cells + 20 nM CPT, ATP luminescence, 48 h; note: % is set by controls: 0 for no effect and ±100 for the full control effect; nearly all actives have a fitted effect of over 55% in size
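Chicken DT40 Tdp1-/- cells complemented with human TDP1, 400 cells/well, exposed to compounds plus 20 nM camptothecin for at least 48 h at 37 C; viability read as ATP content by CellTiter-Glo luminescence.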
HT1080NT lethal: qHTS for induction of synthetic lethality in tumor cells producing 2HG: qHTS for the HT-1080-NT fibrosarcoma cell line; HT-1080-NT fibrosarcoma viability, CellTiter-Glo ATP luminescence, 48 h; Potency, µM (titrated, usually from 46.1 µM), for inactives: at the top dose activity, negative = less viability, hits mostly cytotoxic; 360,000 compounds, 1.6% hits;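 note: NT is the 2HG producing partner of a matched IDH1 knockdown line; 0% = DMSO-treated cells and -100% = media-only wells without cells; nearly all actives have a fitted effect of over 55% in size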
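HT-1080-NT fibrosarcoma cells (2HG-overproducing), 750 cells/well in RPMI with 5% FBS, dosed after 2 h and incubated 48 h at 37C. CellTiter-Glo luminescence normalized to DMSO and no-cell wells; concentration-response curves fitted and classed.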
HepG2 tox: qHTS for Inhibitors of TGF-b: Cytotox Counterscreen; 410,000 compounds, 0.76% hits; AID 588856, 2011; Potency, µM (series often up to 46.1 µM), inactives show top-dose activity change, negative = cytotoxicity, hits mostly cytotoxic; HepG2 CAGA-GFP viability, ATP luminescence, 18 h
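CellTiter-Glo luminescence gave cytotoxicity after 18 hours at 37 degrees C. The cells were HepG2 CAGA-GFP in 1% FBS DMEM, stimulated with 500 pg/mL TGF-beta after compound addition. %Activity was normalised to no-cell wells (complete cell-killing) and DMSO (no toxicity), and curves were fitted and classified.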
TGFb inhibitor: qHTS for Inhibitors of TGF-b. HepG2 CAGA-GFP TGF-b/SMAD3 reporter, GFP fluorescence, 18 h; TGF-beta stimulated, 500 pg/mL final. Potency, µM (titrated, usually from 46.1 µM), inactives show at the highest dose activity, negative = inhibition, usual class: inhibitors. 410,000 compounds, 1.2% hits. AID 588855, 2011; note: % is set by controls: 0 for no effect and ±100 for the full control effect; nearly all actives have a fitted effect of over 65% in size
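Using HEPG2 CAGA-GFP reporter cells at 1000 cells/well, we pinned test compounds, stimulated with recombinant TGF-beta (500 pg/mL final) and measured total well GFP after 18 h.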
HT1080 IDH1KD tx: qHTS for induction of synthetic lethality in tumor cells producing 2HG: qHTS for the HT-1080-IDH1KD cell line; Potency, µM (series often up to 46.1 µM), for the others: at the highest dose activity, negative = toxicity, actives largely listed as cytotoxic; AID 686971, 2013; 360,000 compounds, 2% hits; HT-1080 IDH1 knockdown viability, ATP luminescence, 48 h;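 note: 0% = DMSO wells and -100% = cell-free medium wells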
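Cytotoxicity counter-line: IDH1KD HT-1080, 48 h, CellTiter-Glo. Curves classed by r2, magnitude and activity.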
DT40 TDP1 no CPT: qHTS for Inhibitors of human tyrosyl-DNA phosphodiesterase 1 (TDP1): qHTS in cells in absence of CPT | AID 686978, 2013 | 420,000 compounds, 15% hits | DT40 Tdp1-/- hTDP1 cells, no CPT, ATP luminescence, 48 h | Potency, µM (highest dose often 46.2 µM), without a hit: at the top dose activity change, negative = growth inhibition, actives largely listed as inhibitors; note: % is set by controls: 0 for no effect and ±100 for the full control effect; nearly all actives have a fitted effect of over 55% in size
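Chicken DT40 Tdp1-/- cells stably complemented with human TDP1 were seeded at 400 cells/well with DMSO in place of 20 nM camptothecin. After compound pinning, cells grew at least 48 hr at 37 °C; viability read by CellTiter-Glo luminescence.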
Active calls of the source: *; u = inconclusive; x = no result given; [ ] = remark or other dose. Hits are enriched below; roughly 17% of the tested compounds scored in any of these assays. Calls come from the whole dose curve; as a rule, active = well fitted curve in the direction sought with a large enough effect; inconclusive = small, poorly fitted or top-dose-only effect, or another doubt; inactive = no such curve, though single readings can be large; an effect the other way counts as inactive or inconclusive. Potency is the fitted concentration of half-maximal effect.

SMILES | TDP1 cell CPT | HT1080NT lethal | HepG2 tox | TGFb inhibitor | HT1080 IDH1KD tx | DT40 TDP1 no CPT
O=C(COc1cccc(C(F)(F)F)c1)Nc1ccc(S(=O)(=O)N2CCCC2)cc1 | 23µM* | 0%[9.24 µM] | -21% | -9% | u | u
CCOC(=O)[C@]12Cc3cc(Cl)ccc3[C@H]1N(Cc1ccccc1)C(=O)c1ccccc12 | 10µM* | -19% | -14% | u | -1% | u
Cn1c(O)c(C2=NN(C(=O)CCl)C(c3ccccc3)C2)c(=O)n(C)c1=O (configuration not stated) | u | -8% | -1% | -14% | -13% | -27%
CC(C)OP(=O)(Oc1ccc(C(O)C(Cl)(Cl)Cl)cc1)OC(C)C (configuration not stated) | u | -6% | -40% | -19% | -3% | 18µM*
CCCCN1CCC(O)(c2ccccc2)C(C(=O)c2ccccc2)C1 (configuration not stated) | 2.9µM* | 0% | -48% | u | -2% | 2.9µM*
O=c1c2ccccc2nc(/C=C/c2ccc3c(c2)OCO3)n1-c1ccccc1 | u | -6% | 0% | -27% | 6% | 23µM*
O=C(O)CC1OCC=C2CN3CCC45C6=CC(=O)C(=O)C([N+](=O)[O-])=C6NC4C1C2CC35 (configuration not stated) | 14µM* | 0% | -51% | u | 3% | 11µM*
Cc1ccc(-n2c(O)c(/C=N/Nc3ccccc3)c(=O)[nH]c2=O)cc1C | 24% | u | 2% | 9% | 6.5µM* | -18%
O=C(CN1CCN(C(=O)CNC(=O)c2ccc(-c3ccccc3)cc2)CC1)Nc1ccccc1Cl | 13µM* | u | -26% | -9% | u | 13µM*
CCOc1ccc(NC(=O)Cn2c(=O)oc3cc(S(=O)(=O)N4CCC(C)CC4)ccc32)cc1 | 9.2µM* | x | -47% | u | x | 8.2µM*
CC(C)OC(=O)Cc1ccccc1 | -1% | -2% | 1% | 9% | 9% | -1%
CC[C@H]1C[C@H]2[C@@H]3CCC4=CC(=O)CC[C@@H]4[C@H]3CC[C@]2(C)[C@H]1O | u | x | x | x | x | -11%
O=C(O)CN1C(=O)CN=C(c2ccccn2)c2cc(Cl)ccc21 | -2% | -8% | 5% | -1% | -1% | -7%
O=C1NC(=O)C(Sc2ccccc2[N+](=O)[O-])C(=O)N1 | u | 8% | -31% | -5% | 3% | u
COc1ccc(OCC(=O)N2CCN(Cc3nc4cc([N+](=O)[O-])ccc4n3C)CC2)cc1 | 15µM* | -7% | -19% | -16% | -6% | u
COc1ccc(/C=N\N=C(N)N)cc1 | u | -2% | -26% | 4% | 0% | 16µM*
O=C(c1ccc(Cl)cc1)C1CCCN(Cc2cccn2-c2cccnc2)C1 (configuration not stated) | u | -22% | -15% | u | -24% | 13µM*
COc1ccc2cc1Oc1ccc(cc1)CC1c3cc(c(OC)cc3CCN1C)Oc1c(OC)c(OC)cc3c1C(C2)N(C)CC3 (configuration not stated) | 3.7µM* | x | x | x | x | 3.7µM*
O=S(=O)(c1cc(Cl)cc(Cl)c1)N1Cc2cc(-c3cccc(F)c3)ccc2-n2nncc2C1 | u | u | 3% | -2% | 7% | u
O=C(Cn1c(=O)oc2cc(S(=O)(=O)N3CCCCC3)ccc21)NCc1ccc(F)cc1 | 5.2µM* | x | -17% | -27% | x | 5.8µM*
O=C1NC(=O)C2(Cc3ccccc3N3CCOCC32)C(=O)N1c1ccccc1 (configuration not stated) | u | u | 13% | -9% | 18µM* | u
O=C1Nc2ccccc2C1Cc1nc2ccccc2c(=O)n1-c1ccccc1 (configuration not stated) | u | 2% | -1% | -12% | 0% | u
Cc1nc2ccccc2n1C1CCN(Cc2nnnn2CCc2ccccc2)CC1 | u | 7% | -20% | 8% | 0% | u
CCOP(=O)(c1ccc(N(C)C)cc1)C(O)c1cccnc1 (configuration not stated) | 5% | 14% | 20% | 17% | 20% | 1%
CC(=O)O[C@@H]1CN2CCC1CC2 | -4% | x | x | x | x | -6%
SMILES | TDP1 cell CPT | HT1080NT lethal | HepG2 tox | TGFb inhibitor | HT1080 IDH1KD tx | DT40 TDP1 no CPT
COc1ccc(C(=O)Cn2c(NCCO)nc3ccccc32)cc1 | 16µM* | -1% | 5% | -3% | -8% | u
c1cc2c(cc1N1CCOCC1)CNCc1cnnn1-2 | -1% | 19% | 0% | 4% | 18% | 0%
COc1cc(/C=C2\C[C@H]3[C@@H]4CC=C5C[C@@H](N6CCCC6)CC[C@]5(C)[C@H]4CC[C@]3(C)[C@H]2O)cc(OC)c1OC | 15µM* | -11% | -35% | -9% | -22% | 5.2µM*
CC(C)CN1CCC2(CC1)CCN(C(=O)Oc1ccccc1)CC2 | -1% | x | x | x | x | 1%
C[C@H]1CNC(=O)c2c(C(=O)Nc3cccc(Cl)c3)ncn21 | -7% | -16% | 31% | -8% | -7% | u
CC(CC(C#N)(c1ccccc1)c1ccccc1)N1CCOCC1 (configuration not stated) | 23µM* | 11% | -4% | -9% | 4% | u
CC(C)C(OC(=O)c1ccco1)C(=O)NCc1ccco1 (configuration not stated) | u | -4% | -26% | -14% | 4% | u
CO[C@H]1C[C@H](O[C@H]2[C@H](C)O[C@@H](O[C@@H]3/C(C)=C/C[C@@H]4C[C@@H](C[C@]5(C=C[C@H](C)[C@@H](C6CCCCC6)O5)O4)OC(=O)[C@@H]4C=C(C)[C@@H](O)[C@H]5OC/C(=C\C=C\[C@@H]3C)[C@]54O)C[C@@H]2OC)O[C@@H](C)[C@@H]1O | 2.7µM* | x | x | x | x | 4.7µM*
O=C(OCc1ccccc1)N1CCC2CC1c1cc(N3Cc4ccccc4-n4nncc4C3)ccc12 (configuration not stated) | 7.3µM* | -25% | -27% | -6% | -21% | 5.8µM*
CCOC(=O)C1(c2ccccc2)CCN(CC(=O)Nc2ccc(C)cc2)CC1 | u | 7% | -22% | 12% | 1% | u
CC(N)(COP(=O)(O)Oc1ccccc1)C(=O)O (configuration not stated) | -19% | x | x | x | x | -5%
CC(O)C1C=CC=CC(=O)OC2CC3OC4C5OC5(C)C(O)CC4(COC(=O)C(O)C(C)CCO1)C2(C)C31CO1 (configuration not stated) | 0.13µM* | u | 4% | 0.45µM* | x | 0.15µM*
CC(=O)c1ccc(OCC(=O)N2CCCC(N3CCN(c4ccccc4C)CC3)C2)cc1 (configuration not stated) | u | 4% | -14% | -5% | 0% | u
Clc1ccc(COC(Cn2ccnc2)c2ccc(Cl)cc2Cl)cc1 (configuration not stated) | 23µM* | u | -95% | u | 15µM* | 21µM*
CCSc1nnc(NC(=O)c2cccn(Cc3ccccc3Cl)c2=O)s1 | 2% | x | -18% | -3% | x | 11%
